In PubChem BioAssay (Tox21):
Records with an inconclusive call do not appear. Activity calls are given as the source filed them. Unless noted, calls come from the whole dose curve; as a rule, active = well fitted curve in the direction sought with a large enough effect in the repeat runs; inconclusive = weak or mixed curves; inactive = no such curve, though single readings can be large; an effect the other way counts as inactive or inconclusive.

Columns and labels:
[1] = qHTS assay to identify small molecule agonists of the vitamin D receptor (VDR) signaling pathway - cell viability counter screen (AID 743224); note: series mostly up to about 63 µM; nearly all actives have a fitted effect of over 50% in size
Procedure, shortened: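 Cells: VDR-bla, 2,000/well, settled 4 h. Treatment: compounds in DMSO, 16 h, 37C/5% CO2. Readout: CellTiter-Glo luminescence after 30 min RT.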

[2] = qHTS assay to identify small molecule antagonists of the vitamin D receptor (VDR) signaling pathway - cell viability counter screen (AID 743225); note: nearly all actives have a fitted effect of over 50% in size
Procedure, shortened: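 HEK293T VDR-bla; cpd + 1a,25-(OH)2D3 3 nM final, 16 h 37C/5% CO2; B/G FRET substrate 2 h RT; then CellTiter-Glo 30 min RT, luminescence.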

[3] = qHTS assay to identify small molecule agonists of the NFkB signaling pathway (AID 1159509; active = well fitted curve in the direction sought with a large enough effect in the signal ratio in the repeat runs, not every such curve was filed as active; the % refers to the signal ratio; note: series mostly up to about 61 µM)
Procedure, shortened: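 Beta-lactamase reporter assay run in quantitative high-throughput format on an NF-kB-responsive ME-180 line, with 5 hr compound treatment and a FRET-based blue/green fluorescence readout.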

[4] = qHTS assay to identify small molecule agonists of the NFkB signaling pathway - cell viability counter screen (AID 1159515; calls by dose curve; note: series mostly up to about 61 µM; nearly all actives have a fitted effect of over 55% in size)
Procedure, shortened: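 Cells are seeded (2,000 NFkB-bla ME-180 per well), rested overnight, and dosed with DMSO-dissolved compounds for 5 hr at 37 C. Viability is then read by CellTiter-Glo luminescence after 30 min at room temperature.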

[5] = qHTS assay to identify small molecule agonists of the endoplasmic reticulum stress response signaling pathway (AID 1159516; active = well fitted activation curve with a large enough effect in the signal ratio in the repeat runs, not every such curve was filed as active; the % refers to the signal ratio)
Procedure, shortened: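 Cells are seeded at 1,500 per well and incubated overnight. Compounds in DMSO are added for 5 hr at 37 C, then beta-lactamase FRET substrate for 2 hr at room temperature, and fluorescence at 460 and 530 nm is measured.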

[6] = qHTS assay to identify small molecule antagonists of the retinoid-related orphan receptor gamma (ROR-gamma) signaling pathway - cell viability counter screen (AID 1159520); note: nearly all actives have a fitted effect of over 50% in size
Procedure, shortened: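 Tet-on ROR gamma CHO cells (1,000/well) were plated 4 hr, given compounds in DMSO for 2 hr at 37 C, then induced with 1 uM final doxycycline for 16 hr. Viability was read as ATP by CellTiter-Glo luminescence after 30 min.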

[7] = target: Nuclear receptor ROR-gamma (Homo sapiens) (UniProt P51449); experiment: qHTS assay to identify small molecule antagonists of the retinoid-related orphan receptor gamma (ROR-gamma) signaling pathway (AID 1159521;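 note: CHO cells with doxycycline inducible ROR-gamma driving an RORE luciferase reporter; top concentration of the series differs between compounds; nearly all actives have a fitted effect of over 50% in size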)
Procedure, shortened: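 Cells were plated, rested 4 h at 37 C, exposed to compounds for 2 h, then given 1 uM final doxycycline hyclate to induce RORγ expression. After 16 h, ONE-Glo luminescence from the ROR response element reporter was measured.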

[8] = qHTS assay to identify small molecule agonists of the AP-1 signaling pathway - cell viability counter screen (AID 1159525; calls by dose curve; note: nearly all actives have a fitted effect of over 55% in size)
Procedure, shortened: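 Each titration point was normalised to DMSO and tetra n-octyl ammonium bromide controls. The read was Cell Titer Glo luminescence after 30 min at RT, following 5 h compound exposure of ME-180 AP-1-bla cells at 37 °C.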

[9] = qHTS assay to identify small molecule agonists of the AP-1 signaling pathway (AID 1159526; calls by dose curve)
[10] = target: Retinoic acid receptor RXR-alpha (Homo sapiens) (UniProt P19793); experiment: qHTS assay to identify small molecule agonists of the RXR signaling pathway (AID 1159527; calls by dose curve; note: nearly all actives have a fitted effect of over 35% in size; note: potency is the fitted concentration of half-maximal effect)
Procedure, shortened: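 Cells plated at 2,000/well, rested 5 hr at 37 C, pin-dosed with DMSO compound solutions, incubated 16 hr, then loaded with B/G FRET substrate for 2 hr at RT before dual-emission fluorescence reading.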

[11] = qHTS assay to identify small molecule agonists of the RXR signaling pathway - cell viability counter screen (AID 1159529)
Procedure, shortened: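 Steps: seed RXR-alpha-UAS-bla HEK 293T cells in assay medium containing 2% charcoal-stripped FBS; incubate 5 hr; add compounds in DMSO; incubate 16 hr at 37 C; after the bla read, add CellTiter-Glo and read luminescence at 30 min.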

[12] = qHTS assay to identify small molecule antagonists of the retinoid acid receptor (RAR) signaling pathway - cell viability counter screen (AID 1159551); note: nearly all actives have a fitted effect of over 35% in size
Procedure, shortened: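 Cells (C3RL4) are plated, incubated overnight, dosed with compound in DMSO, then given retinol at 1 uM final. After 6 h at 37 C, CellTiter-Glo is added and luminescence read following 30 min at room temperature.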

[13] = qHTS assay to identify small molecule antagonists of the retinoic acid receptor (RAR) signaling pathway (AID 1159552; note: nearly all actives have a fitted effect of over 50% in size; note: potency is the fitted concentration of half-maximal effect)
Procedure, shortened: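 Retinol at 1 uM final stimulated RARE-luciferase expression in C3RL4 cells exposed to test compounds for 6 hr at 37 C. Reduced luminescence, read 30 min after detection reagent, indicated pathway antagonism.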

[14] = qHTS assay to identify small molecule agonists of the retinoic acid receptor (RAR) signaling pathway (AID 1159553)
Procedure, shortened: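 Seed C3RL4 reporter cells at 1,000 per well and incubate overnight at 37 C. Add compounds in DMSO, incubate 6 hr. Add luciferase reagent, wait 30 min at room temperature, read luminescence.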

[15] = qHTS assay to identify small molecule agonists of the endoplasmic reticulum stress response signaling pathway - cell viability counter screen (AID 1159517; calls by dose curve)
Procedure, shortened: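 Cytotoxicity of test compounds toward ESRE-bla HeLa cells was assessed after 5 hr exposure. The luminescent CellTiter-Glo signal was measured 30 min after reagent addition.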

[16] = qHTS assay to identify small molecule antagonists of the estrogen related receptor (ERR) signaling pathway - cell viability counter screen (AID 1224818); note: series mostly up to about 46 µM
Procedure, shortened: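 ERR cells, 2,000/well; 6 h settle at 37 C/5% CO2; compound pin transfer (DMSO); 17.5 h at 37 C; CellTiter-Fluor, 30 min, fluorescence read.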

[17] = qHTS assay to identify small molecule antagonists of the estrogen related receptor signaling pathway with the pleiotropic PPARgamma coactivator (PGC) cell viability counter screen (AID 1224822;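 note: series mostly up to about 46 µM; viability read after 17.5 h compound exposure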)
Procedure, shortened: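 Multiplexed viability counter screen run in PGC/ERR cells treated with compounds for 17.5 h at 37 C; live-cell protease signal measured by CellTiter-Fluor fluorescence.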

Measured: Potency

Sequence of Retinoic acid receptor RXR-alpha (Homo sapiens) (P19793 whole entry, looked up): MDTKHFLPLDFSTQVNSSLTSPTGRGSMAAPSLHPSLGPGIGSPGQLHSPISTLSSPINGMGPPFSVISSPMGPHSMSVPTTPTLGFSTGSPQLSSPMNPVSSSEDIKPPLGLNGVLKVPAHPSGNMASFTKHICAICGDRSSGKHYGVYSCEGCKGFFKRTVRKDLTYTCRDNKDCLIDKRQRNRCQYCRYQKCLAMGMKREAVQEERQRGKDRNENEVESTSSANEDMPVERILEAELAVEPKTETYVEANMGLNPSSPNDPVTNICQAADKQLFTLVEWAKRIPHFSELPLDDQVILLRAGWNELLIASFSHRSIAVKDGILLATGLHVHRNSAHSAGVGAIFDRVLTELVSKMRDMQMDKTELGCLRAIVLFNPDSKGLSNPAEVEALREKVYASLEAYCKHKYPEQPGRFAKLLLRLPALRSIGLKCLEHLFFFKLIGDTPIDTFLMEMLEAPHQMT

COc1cc2[nH]c(=O)[nH]c(=O)c2cc1OC
inactive: [1] | [2] | [3] | [4] | [5] | [6] | [7] | [8] | [9] | [10] | [11] | [12] | [13] | [14]

C=CC(C)(C)CC(=O)OC
active: [13] 15.4 µM
inactive: [1] | [2] | [3] | [4] | [5] | [15] | [8] | [9] | [11] | [14]

OC/C(Br)=C(\Br)CO
inactive: [1] | [2] | [3] | [4] | [5] | [6] | [7] | [9] | [10] | [11] | [12] | [13] | [14]

C[Si]1(C)O[Si](C)(C)O[Si](C)(C)O1
inactive: [1] | [3] | [4] | [5] | [6] | [7] | [8] | [9] | [10] | [11] | [12] | [14]

CC1(C)C(=O)N(Br)C(=O)N1Cl
inactive: [1] | [2] | [3] | [4] | [5] | [15] | [8] | [10] | [11] | [12] | [14]

O=C(O)c1cccnc1C(=O)O
inactive: [1] | [2] | [3] | [4] | [5] | [6] | [7] | [8] | [9] | [10] | [11] | [12] | [14] | [16] | [17]

CC(C)(C)C(=O)O
active: [10] 39.1 µM
inactive: [1] | [2] | [3] | [4] | [5] | [6] | [7] | [8] | [9] | [11] | [12] | [13] | [14]

COCc1c(C(C)C)nc(C(C)C)c(/C=C/[C@@H](O)C[C@@H](O)CC(=O)O)c1-c1ccc(F)cc1
inactive: [1] | [2] | [3] | [4] | [5] | [15] | [9] | [10] | [12] | [13] | [14]

CCC(=O)OC/C=C/c1ccccc1
inactive: [1] | [2] | [3] | [4] | [5] | [6] | [7] | [9] | [10] | [11] | [12]
